Results published in the supplement of paper PMC10849652.
About 8,800 targets were measured; listed, in parts, are those with a hit and a random draw of the rest. About 0.5% of all pairs of compound and target were hits.

Tests used:
Assay in all cases: log2 fold change, soluble protein after heating vs DMSO (PISA); higher = thermal stabilisation; K562 lysate, 10 uM; active = over 0.2 and 3.5 SD of the protein, either way, in both replicates (recomputed)
erlotinib = compound: C#Cc1cccc(Nc2ncnc3cc(OCCOC)c(OCCOC)cc23)c1 [erlotinib]
Procedure, shortened: (§1)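 To prepare the extract, K562 pellets were dounce-homogenised in PBS pH 7.4 with 1 mM MgCl2, giving crude material at 1 mg/mL protein. This was treated with 10 μM compound for 30 min, then heated in aliquots for 3 min over 48°C-58°C before pooling and addition of NP-40 to 0.5% at 4°C. Centrifugation at 21,000xg for 90 min left soluble protein in the supernatant, which TMTpro 16plex LC-MS/MS quantified with equalised channel sums. Results are log-two fold changes in thermal stability compared with solvent controls, from duplicates.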

[1] = compound: C/C(=N\NC(=O)C1=CC(=CC=C1)S(=O)(=O)N2CCOCC2)/C3=C(C=CC(=C3)Cl)O
Procedure, shortened: as §1

[2] = compound: C1=CC(=CC=C1C2=NC3=C(N2)C=C(C=C3)C(=O)N)OC4=CC=C(C=C4)Cl
Procedure, shortened: as §1

[3] = compound: C1=CC2=C(C=CC(=C2)/C=C\3/C(=O)NC(=NCC4=CC=CS4)S3)N=C1
Procedure, shortened: as §1

[4] = compound: C1=CC2=NC=CN=C2C=C1/C=C/3\C(=O)NC(=O)S3
Procedure, shortened: as §1

[5] = compound: C1=CC=C(C=C1)C2=NC(=C(N2)C3=CC=NC=C3)C4=CC(=C(C=C4)Cl)O
Procedure, shortened: as §1

[6] = compound: C1=CC=C2C(=C1)C3=NNC4=CC=CC(=C43)C2=O
Procedure, shortened: as §1

[7] = compound: C1CCN(C1)C(=O)NC2=CC=CC(=C2)NC3=NC=C(C(=N3)NCCC4=CN=CN4)Br
Procedure, shortened: as §1

[8] = compound: C1CN(CCC1(CC2=CC=C(C=C2)Cl)N)C3=NC=NC4=C3C=CN4
Procedure, shortened: as §1

IRAK-1-4 Inhibitor I = compound: C1COCCN1CCN2C3=CC=CC=C3N=C2NC(=O)C4=CC(=CC=C4)[N+](=O)[O-] [IRAK-1-4 Inhibitor I]
Procedure, shortened: as §1

Measured: log2 fold change

DNAJC3 (UniProt Q13217)
inactive: erlotinib -0.002 | [1] -0.057 | [2] 0.06 | [3] 0.008 | [4] -0.021 | [5] -0.032 | [6] -0.02 | [7] -0.033 | [8] -0.047 | IRAK-1-4 Inhibitor I 0.011

DNAAF5 (UniProt Q86Y56)
inactive: erlotinib -0.008 | [1] 0.041 | [2] -0.062 | [3] -0.057 | [4] 0.021 | [5] -0.016 | [6] -0.08 | [7] -0.003 | [8] 0.007 | IRAK-1-4 Inhibitor I -0.039

CLPTM1L (UniProt Q96KA5)
Sequence of UniProt Q96KA5 (Q96KA5 whole entry, looked up): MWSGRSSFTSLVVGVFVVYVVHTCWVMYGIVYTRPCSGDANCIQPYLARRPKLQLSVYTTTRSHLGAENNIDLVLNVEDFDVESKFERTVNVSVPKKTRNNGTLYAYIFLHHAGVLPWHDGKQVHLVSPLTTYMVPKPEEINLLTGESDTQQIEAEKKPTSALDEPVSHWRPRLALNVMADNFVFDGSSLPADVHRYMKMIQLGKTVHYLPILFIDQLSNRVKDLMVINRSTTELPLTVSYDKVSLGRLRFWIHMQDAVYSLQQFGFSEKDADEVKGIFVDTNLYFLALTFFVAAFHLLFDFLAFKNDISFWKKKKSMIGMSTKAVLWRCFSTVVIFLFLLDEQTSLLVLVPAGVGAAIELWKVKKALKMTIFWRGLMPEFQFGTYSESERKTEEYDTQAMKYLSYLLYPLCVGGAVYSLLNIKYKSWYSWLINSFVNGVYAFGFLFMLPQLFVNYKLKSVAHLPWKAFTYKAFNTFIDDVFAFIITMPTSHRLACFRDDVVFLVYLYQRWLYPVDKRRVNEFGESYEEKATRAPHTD
inactive: erlotinib -0.019 | [1] 0.014 | [2] -0.143 | [3] -0.01 | [4] 0.009 | [5] -0.052 | [6] -0.197 | [7] -0.059 | [8] 0.091 | IRAK-1-4 Inhibitor I -0.01

CLASP2 isoform 3 (UniProt O75122)
inactive: erlotinib 0.032 | [1] -0.014 | [2] -0.022 | [3] -0.032 | [4] -0.018 | [5] 0 | [6] -0.024 | [7] -0.024 | [8] 0.057 | IRAK-1-4 Inhibitor I -0.012

CSPP1 (UniProt Q1MSJ5)
inactive: erlotinib -0.028 | [1] -0.094 | [2] 0.079 | [3] 0.017 | [4] -0.088 | [5] 0.021 | [6] -0.137 | [7] -0.02 | [8] 0.007 | IRAK-1-4 Inhibitor I -0.026

CSNK1E (UniProt P49674)
inactive: erlotinib -0.003 | [1] 0.006 | [2] 0.161 | [3] 0.047 | [4] 0.018 | [7] -0.056 | [8] 0.009 | IRAK-1-4 Inhibitor I -0.032
active: [5] 0.297 | [6] 0.345

DDX20 (UniProt Q9UHI6)
inactive: erlotinib 0.021 | [1] 0.048 | [2] -0.054 | [3] -0.029 | [4] -0.005 | [5] 0.007 | [6] 0.022 | [7] 0.032 | [8] 0.042 | IRAK-1-4 Inhibitor I -0.015

DOCK7 (UniProt Q96N67)
inactive: erlotinib 0.078 | [1] 0.009 | [2] -0.045 | [3] -0.041 | [4] -0.126 | [5] 0.014 | [6] -0.023 | [7] -0.003 | [8] 0.016 | IRAK-1-4 Inhibitor I 0.024

CXXC1 isoform 2 (UniProt Q9P0U4)
inactive: erlotinib 0.02 | [1] -0.031 | [2] -0.051 | [3] 0.029 | [4] -0.085 | [5] -0.036 | [6] -0.088 | [7] 0.082 | [8] 0.04 | IRAK-1-4 Inhibitor I 0.059

CIP2A (UniProt Q8TCG1)
inactive: erlotinib 0.057 | [1] 0.18 | [2] -0.086 | [3] 0.034 | [4] -0.019 | [5] 0.019 | [6] -0.11 | [7] -0.002 | [8] 0.02 | IRAK-1-4 Inhibitor I 0.007

DDX54 isoform 2 (UniProt Q8TDD1)
inactive: erlotinib -0.088 | [1] -0.36 | [2] -0.038 | [3] -0.035 | [4] -0.191 | [5] -0.001 | [6] -0.054 | [7] 0.069 | [8] 0.014 | IRAK-1-4 Inhibitor I -0.058

CHORDC1 (UniProt Q9UHD1)
Sequence of UniProt Q9UHD1 (Q9UHD1 whole entry, looked up): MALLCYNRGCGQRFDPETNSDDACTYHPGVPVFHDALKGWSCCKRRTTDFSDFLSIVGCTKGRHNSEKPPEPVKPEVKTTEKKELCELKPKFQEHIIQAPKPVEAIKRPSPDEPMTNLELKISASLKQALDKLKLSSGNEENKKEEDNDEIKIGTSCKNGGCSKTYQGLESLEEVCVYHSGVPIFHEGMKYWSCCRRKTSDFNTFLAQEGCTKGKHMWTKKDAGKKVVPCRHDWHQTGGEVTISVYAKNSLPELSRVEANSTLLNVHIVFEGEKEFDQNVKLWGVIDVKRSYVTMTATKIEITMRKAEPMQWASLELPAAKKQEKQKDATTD
inactive: erlotinib 0.015 | [1] 0.007 | [2] 0.017 | [3] 0.001 | [4] 0.004 | [5] 0.002 | [6] 0.005 | [7] -0.007 | [8] 0.015 | IRAK-1-4 Inhibitor I -0.016

DMXL1 (UniProt Q9Y485)
Sequence of UniProt Q9Y485 (Q9Y485 whole entry, looked up): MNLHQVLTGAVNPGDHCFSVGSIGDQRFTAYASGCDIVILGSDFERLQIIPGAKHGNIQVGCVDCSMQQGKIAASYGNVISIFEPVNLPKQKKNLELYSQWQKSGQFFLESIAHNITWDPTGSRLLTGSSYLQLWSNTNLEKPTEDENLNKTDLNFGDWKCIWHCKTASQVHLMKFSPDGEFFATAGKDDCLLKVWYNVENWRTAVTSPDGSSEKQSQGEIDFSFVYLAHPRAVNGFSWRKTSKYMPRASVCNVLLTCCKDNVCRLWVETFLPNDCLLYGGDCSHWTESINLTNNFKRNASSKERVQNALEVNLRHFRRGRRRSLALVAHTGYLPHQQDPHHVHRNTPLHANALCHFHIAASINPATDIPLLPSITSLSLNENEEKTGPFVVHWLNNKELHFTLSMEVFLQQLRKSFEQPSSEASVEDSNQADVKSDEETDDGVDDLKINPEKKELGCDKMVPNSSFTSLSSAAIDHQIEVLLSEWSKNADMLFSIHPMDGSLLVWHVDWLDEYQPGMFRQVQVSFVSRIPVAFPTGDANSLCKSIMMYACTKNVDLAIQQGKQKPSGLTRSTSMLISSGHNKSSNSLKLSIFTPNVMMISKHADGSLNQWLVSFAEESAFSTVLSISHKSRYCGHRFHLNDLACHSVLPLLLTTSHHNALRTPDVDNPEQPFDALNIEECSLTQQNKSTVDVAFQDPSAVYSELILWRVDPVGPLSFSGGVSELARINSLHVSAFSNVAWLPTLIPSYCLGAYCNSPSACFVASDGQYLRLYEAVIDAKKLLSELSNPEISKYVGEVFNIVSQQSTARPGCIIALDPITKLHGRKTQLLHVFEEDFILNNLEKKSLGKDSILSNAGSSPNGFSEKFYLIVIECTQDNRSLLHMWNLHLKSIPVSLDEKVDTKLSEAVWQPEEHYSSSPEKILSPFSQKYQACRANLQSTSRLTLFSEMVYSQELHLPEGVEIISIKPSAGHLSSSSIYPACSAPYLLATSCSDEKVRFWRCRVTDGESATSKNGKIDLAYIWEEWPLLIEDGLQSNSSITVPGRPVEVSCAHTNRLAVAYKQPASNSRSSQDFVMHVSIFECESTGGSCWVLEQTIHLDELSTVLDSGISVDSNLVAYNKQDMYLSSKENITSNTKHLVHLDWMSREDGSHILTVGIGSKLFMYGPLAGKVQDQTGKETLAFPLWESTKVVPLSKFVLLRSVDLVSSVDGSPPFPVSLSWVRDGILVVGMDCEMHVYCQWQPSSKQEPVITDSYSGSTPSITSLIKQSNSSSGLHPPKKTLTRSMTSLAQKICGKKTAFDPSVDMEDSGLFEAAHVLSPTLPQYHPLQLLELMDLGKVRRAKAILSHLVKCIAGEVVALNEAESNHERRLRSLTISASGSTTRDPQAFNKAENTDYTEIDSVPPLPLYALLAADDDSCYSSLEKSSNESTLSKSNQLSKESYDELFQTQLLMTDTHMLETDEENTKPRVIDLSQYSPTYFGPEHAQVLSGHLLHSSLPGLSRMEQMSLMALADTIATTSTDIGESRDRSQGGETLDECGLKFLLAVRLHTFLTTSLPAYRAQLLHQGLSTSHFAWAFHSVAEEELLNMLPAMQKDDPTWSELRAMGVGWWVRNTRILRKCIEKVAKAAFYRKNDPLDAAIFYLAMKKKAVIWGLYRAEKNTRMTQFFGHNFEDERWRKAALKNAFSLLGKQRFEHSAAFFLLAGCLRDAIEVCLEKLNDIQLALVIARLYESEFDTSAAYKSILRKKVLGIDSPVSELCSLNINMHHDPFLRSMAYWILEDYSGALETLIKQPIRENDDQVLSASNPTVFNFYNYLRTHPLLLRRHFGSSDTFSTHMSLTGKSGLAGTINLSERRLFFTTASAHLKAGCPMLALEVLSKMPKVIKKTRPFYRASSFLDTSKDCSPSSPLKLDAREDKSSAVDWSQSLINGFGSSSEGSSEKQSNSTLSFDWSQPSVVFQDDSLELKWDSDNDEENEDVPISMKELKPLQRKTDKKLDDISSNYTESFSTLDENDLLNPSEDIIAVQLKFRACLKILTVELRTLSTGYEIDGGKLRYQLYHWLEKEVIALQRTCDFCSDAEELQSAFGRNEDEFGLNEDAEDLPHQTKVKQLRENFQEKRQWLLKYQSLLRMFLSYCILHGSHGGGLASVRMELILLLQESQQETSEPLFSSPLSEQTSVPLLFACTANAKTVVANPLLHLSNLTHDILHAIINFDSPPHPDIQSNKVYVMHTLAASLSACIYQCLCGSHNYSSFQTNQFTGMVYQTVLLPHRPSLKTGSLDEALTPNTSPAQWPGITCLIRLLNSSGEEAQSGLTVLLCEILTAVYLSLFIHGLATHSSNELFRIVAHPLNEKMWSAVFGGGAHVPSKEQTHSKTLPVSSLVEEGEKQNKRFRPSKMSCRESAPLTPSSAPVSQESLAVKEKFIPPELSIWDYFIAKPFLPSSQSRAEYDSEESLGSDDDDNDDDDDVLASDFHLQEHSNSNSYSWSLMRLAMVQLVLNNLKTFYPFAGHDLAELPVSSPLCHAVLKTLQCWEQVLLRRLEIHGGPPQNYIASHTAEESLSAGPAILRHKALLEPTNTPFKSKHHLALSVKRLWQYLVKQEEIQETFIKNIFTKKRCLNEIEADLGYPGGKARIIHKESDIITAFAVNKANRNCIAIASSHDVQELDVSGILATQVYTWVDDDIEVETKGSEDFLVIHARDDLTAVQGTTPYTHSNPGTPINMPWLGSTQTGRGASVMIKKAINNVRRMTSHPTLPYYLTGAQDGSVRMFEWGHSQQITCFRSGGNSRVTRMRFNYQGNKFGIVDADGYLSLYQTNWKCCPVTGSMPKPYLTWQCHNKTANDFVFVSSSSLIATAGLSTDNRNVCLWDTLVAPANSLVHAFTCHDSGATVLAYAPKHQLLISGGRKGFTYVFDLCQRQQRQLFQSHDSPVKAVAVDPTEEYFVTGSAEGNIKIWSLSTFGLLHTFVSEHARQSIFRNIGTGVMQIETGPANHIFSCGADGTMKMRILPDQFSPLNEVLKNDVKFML
inactive: erlotinib 0.006 | [1] 0.016 | [2] -0.015 | [3] -0.017 | [4] -0.024 | [5] -0.008 | [6] -0.026 | [7] -0.013 | [8] -0.001 | IRAK-1-4 Inhibitor I 0.016

COG5 isoform 2 (UniProt Q9UP83)
inactive: erlotinib 0.073 | [1] 0.016 | [2] -0.044 | [3] 0.001 | [4] -0.004 | [5] 0.019 | [6] 0.031 | [7] 0.019 | [8] 0.043 | IRAK-1-4 Inhibitor I -0.001

CLUH, A0A494C0R8
inactive: erlotinib 0.077 | [1] -0.023 | [2] -0.041 | [3] 0.02 | [4] 0.225 | [5] 0 | [6] -0.114 | [7] 0.05 | [8] -0.063 | IRAK-1-4 Inhibitor I 0.008

CNOT4 isoform 6 (UniProt O95628)
Sequence of UniProt O95628 (O95628 whole entry, looked up): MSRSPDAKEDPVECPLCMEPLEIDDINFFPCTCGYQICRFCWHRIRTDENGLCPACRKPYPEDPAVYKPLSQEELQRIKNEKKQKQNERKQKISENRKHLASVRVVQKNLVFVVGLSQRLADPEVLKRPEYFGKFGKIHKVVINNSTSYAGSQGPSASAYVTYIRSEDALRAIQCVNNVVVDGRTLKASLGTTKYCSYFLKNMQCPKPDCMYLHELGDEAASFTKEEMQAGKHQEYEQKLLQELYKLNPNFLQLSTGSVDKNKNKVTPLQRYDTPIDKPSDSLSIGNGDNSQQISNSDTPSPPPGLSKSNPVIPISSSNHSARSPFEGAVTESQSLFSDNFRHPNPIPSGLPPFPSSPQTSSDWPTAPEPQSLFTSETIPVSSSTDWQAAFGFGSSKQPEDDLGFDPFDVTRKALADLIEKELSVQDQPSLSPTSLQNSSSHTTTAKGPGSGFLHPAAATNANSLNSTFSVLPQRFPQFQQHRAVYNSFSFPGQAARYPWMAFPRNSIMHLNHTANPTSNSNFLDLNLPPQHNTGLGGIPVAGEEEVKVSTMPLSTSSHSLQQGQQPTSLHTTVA
inactive: erlotinib -0.025 | [1] -0.016 | [2] 0.005 | [3] 0.017 | [4] 0.009 | [5] -0.035 | [6] 0.043 | [7] -0.032 | [8] -0.013 | IRAK-1-4 Inhibitor I 0.041

CSK (UniProt P41240)
Sequence of UniProt P41240 (P41240 whole entry, looked up): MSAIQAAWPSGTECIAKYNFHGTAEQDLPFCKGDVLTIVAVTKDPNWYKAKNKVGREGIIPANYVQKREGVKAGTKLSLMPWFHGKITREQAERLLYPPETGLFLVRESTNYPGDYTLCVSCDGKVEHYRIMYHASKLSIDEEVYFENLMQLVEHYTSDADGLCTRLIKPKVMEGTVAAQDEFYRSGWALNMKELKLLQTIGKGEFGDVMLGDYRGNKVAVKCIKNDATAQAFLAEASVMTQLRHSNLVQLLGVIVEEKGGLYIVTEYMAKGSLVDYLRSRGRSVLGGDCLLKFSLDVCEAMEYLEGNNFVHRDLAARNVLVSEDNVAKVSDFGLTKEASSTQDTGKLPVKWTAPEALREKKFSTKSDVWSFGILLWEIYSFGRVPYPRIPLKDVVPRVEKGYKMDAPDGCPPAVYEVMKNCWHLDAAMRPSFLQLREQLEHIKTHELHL
inactive: erlotinib 0.045 | [1] -0.025 | [2] -0.004 | [3] -0.028 | [4] -0.035 | [5] 0.031 | [6] 0.106 | [7] 0.107 | [8] 0.033 | IRAK-1-4 Inhibitor I 0.053

CTPS2 (UniProt Q9NRF8)
inactive: erlotinib -0.009 | [1] -0.008 | [2] -0.016 | [3] -0.01 | [4] 0.01 | [5] -0.008 | [6] 0 | [7] -0.021 | [8] -0.015 | IRAK-1-4 Inhibitor I -0.006

CWC22 (UniProt Q9HCG8)
inactive: erlotinib 0.058 | [1] 0.006 | [2] -0.046 | [3] -0.009 | [4] -0.032 | [5] -0.025 | [6] -0.092 | [7] -0.014 | [8] -0.006 | IRAK-1-4 Inhibitor I -0.017

DDX39A (UniProt O00148)
inactive: erlotinib 0.023 | [1] -0.095 | [2] -0.045 | [3] -0.001 | [4] -0.003 | [5] 0.008 | [6] -0.026 | [7] -0.02 | [8] 0.009 | IRAK-1-4 Inhibitor I 0.014

DGCR8 (UniProt Q8WYQ5)
inactive: erlotinib 0.045 | [1] -0.026 | [2] 0.019 | [3] 0.023 | [4] -0.057 | [5] 0.002 | [6] -0.011 | [7] -0.019 | [8] 0 | IRAK-1-4 Inhibitor I -0.038

CHUK (UniProt O15111)
inactive: erlotinib -0.005 | [1] 0.114 | [2] -0.076 | [3] 0.01 | [4] -0.019 | [5] 0.022 | [6] 0.015 | [7] -0.002 | [8] -0.002 | IRAK-1-4 Inhibitor I -0.044

CNOT2 (UniProt Q9NZN8)
inactive: erlotinib 0.016 | [1] 0.013 | [2] 0.021 | [3] 0.015 | [4] -0.016 | [5] -0.011 | [6] 0.014 | [7] 0.004 | [8] 0.012 | IRAK-1-4 Inhibitor I 0.007

COMT (UniProt P21964)
inactive: erlotinib 0.031 | [1] -0.03 | [2] -0.01 | [3] 0.011 | [4] -0.029 | [5] 0.001 | [6] 0.043 | [7] -0.024 | [8] -0.033 | IRAK-1-4 Inhibitor I 0.019

DCP2 (UniProt Q8IU60)
inactive: erlotinib 0.005 | [1] 0.039 | [2] -0.029 | [3] -0.064 | [4] -0.037 | [5] -0.007 | [6] 0.001 | [7] 0.025 | [8] -0.014 | IRAK-1-4 Inhibitor I -0.017

CKM (UniProt P06732)
inactive: erlotinib 0.034 | [1] -0.167 | [2] 0.003 | [3] 0.023 | [4] 0.058 | [5] -0.024 | [6] 0 | [7] -0.017 | [8] 0.038 | IRAK-1-4 Inhibitor I 0.044

CTNNBL1 (UniProt Q8WYA6)
inactive: erlotinib 0.023 | [1] 0.052 | [2] 0.023 | [3] 0.018 | [4] 0.015 | [5] 0.103 | [6] -0.033 | [7] -0.042 | [8] -0.033 | IRAK-1-4 Inhibitor I 0.088

COASY isoform 2 (UniProt Q13057)
inactive: erlotinib 0.006 | [1] -0.049 | [2] -0.044 | [3] -0.007 | [4] 0.022 | [5] -0.018 | [6] -0.05 | [7] -0.019 | [8] 0.024 | IRAK-1-4 Inhibitor I -0.019

CYP51A1 (UniProt Q16850)
inactive: erlotinib -0.029 | [1] 0.045 | [2] 0.193 | [3] 0.058 | [4] -0.087 | [5] -0.041 | [6] 0.118 | [7] -0.092 | [8] -0.023 | IRAK-1-4 Inhibitor I 0.043

CLCN3 isoform 2 (UniProt P51790)
inactive: erlotinib 0.003 | [1] 0.083 | [2] -0.061 | [3] -0.005 | [4] -0.004 | [5] -0.042 | [6] 0.013 | [7] -0.032 | [8] 0.029 | IRAK-1-4 Inhibitor I 0.068
